# Data as given in PMC11062922 (Nature Chemical Biology, 2023).
# Like-named read-outs stand apart in the source and are kept apart here.
# Key:
# Design in all cases: species or system human, MV4-11 + K-562 + COLO205 + SK-N-BE2 + OVCAR-8
# [1] = tested on: CDK7; conditions: read-out: apparent Kd, n = 1
# [2] = tested on: ERCC2; conditions: read-out: apparent Kd; compound concentrations:100 nM and 1000 nM (sheet 'Samples'); n = 1
# [3] = tested on: FER; conditions: read-out: apparent Kd, n = 1
# [4] = tested on: LATS1; conditions: read-out: apparent Kd, n = 1
# [5] = tested on: MARK4; conditions: read-out: apparent Kd, n = 1
# [6] = tested on: PLK4; conditions: read-out: apparent Kd, n = 1
# [7] = tested on: PRKAA1; conditions: read-out: apparent Kd, n = 1
# [8] = tested on: PTK2B; conditions: read-out: apparent Kd, n = 1
# [9] = tested on: PTK2; conditions: read-out: apparent Kd, n = 1
# [10] = tested on: RPS6KA6; conditions: read-out: apparent Kd, n = 1
# [11] = tested on: STK10; conditions: read-out: apparent Kd, n = 1
# [12] = tested on: TNK2; conditions: read-out: apparent Kd, n = 1
# [13] = tested on: CDKL5; conditions: read-out: apparent Kd; compound concentrations:100 nM and 1000 nM (sheet 'Samples'); n = 1
# [14] = tested on: FLT3; conditions: read-out: apparent Kd, n = 1
# [15] = tested on: MYLK3; conditions: read-out: apparent Kd, n = 1
# [16] = tested on: PRKCD; conditions: read-out: apparent Kd, n = 1
# [17] = tested on: PRKCQ; conditions: read-out: apparent Kd, n = 1
# [18] = tested on: PRKD2; conditions: read-out: apparent Kd, n = 1
# [19] = tested on: DYRK1A; conditions: read-out: apparent Kd, compound concentrations: 100 nM and 1000 nM (sheet 'Samples'), n = 1
# [20] = tested on: PRKD3; conditions: read-out: apparent Kd; compound concentrations: 100 nM and 1000 nM (sheet 'Samples'), CATDS: 4.0252223893410396E-3; n = 1
# [21] = compound concentrations:100 nM and 1000 nM (sheet 'Samples')
smiles,measurement,setting,value
CN1C[C@@H]2Cn3c(c(C4=C(c5cn(C)c6ccccc56)C(=O)NC4=O)c4ccccc43)C[C@H]2C1.Cl [RO0320234-001],potency estimated from few doses,[1]; [21],137 nM
same,potency estimated from few doses,[2],123 nM
same,potency estimated from few doses,[3]; [21],94.8 nM
same,potency estimated from few doses,[4]; [21],1780 nM
same,potency estimated from few doses,[5]; [21],1210 nM
same,potency estimated from few doses,[6]; [21],500 nM
same,potency estimated from few doses,[7]; [21],248 nM
same,potency estimated from few doses,[8]; [21],193 nM
same,potency estimated from few doses,[9]; [21],129 nM
same,potency estimated from few doses,[10]; [21],215 nM
same,potency estimated from few doses,[11]; [21],2020 nM
same,potency estimated from few doses,[12]; [21],84.4 nM
O=C1NC(=O)C(N2CCc3ccccc32)=C1c1ccccc1Cl [SB-373598],potency estimated from few doses,[1]; [21],93.7 nM
same,potency estimated from few doses,[13],1390 nM
same,potency estimated from few doses,[2],114 nM
same,potency estimated from few doses,[3]; [21],183 nM
same,potency estimated from few doses,[14]; [21],1500 nM
same,potency estimated from few doses,[4]; [21],994 nM
same,potency estimated from few doses,[5]; [21],884 nM
same,potency estimated from few doses,[15]; [21],974 nM
same,potency estimated from few doses,[6]; [21],273 nM
same,potency estimated from few doses,[7]; [21],273 nM
same,potency estimated from few doses,[16]; [21],2190 nM
same,potency estimated from few doses,[17]; [21],1580 nM
same,potency estimated from few doses,[18]; [21],1920 nM
same,potency estimated from few doses,[8]; [21],129 nM
same,potency estimated from few doses,[9]; [21],173 nM
same,potency estimated from few doses,[10]; [21],125 nM
same,potency estimated from few doses,[11]; [21],996 nM
same,potency estimated from few doses,[12]; [21],108 nM
Cn1ncc2c(N)ncnc21 [SKF-18267],potency estimated from few doses,"[1]; compound concentrations: 100 nM and 1000 nM (sheet 'Samples'), CATDS: 5.5514862333248096E-3",667 nM
same,potency estimated from few doses,[19]; CATDS: 3.77369052298554E-3,1560 nM
same,potency estimated from few doses,"[3]; compound concentrations: 100 nM and 1000 nM (sheet 'Samples'), CATDS: 5.4218087868892397E-3",697 nM
same,potency estimated from few doses,"[14]; compound concentrations: 100 nM and 1000 nM (sheet 'Samples'), CATDS: 6.0970372773572496E-3",564 nM
same,potency estimated from few doses,"[4]; compound concentrations: 100 nM and 1000 nM (sheet 'Samples'), CATDS: 3.8471015452543802E-3",1480 nM
same,potency estimated from few doses,"[5]; compound concentrations: 100 nM and 1000 nM (sheet 'Samples'), CATDS: 3.8950662850455102E-3",1430 nM
same,potency estimated from few doses,"[15]; compound concentrations: 100 nM and 1000 nM (sheet 'Samples'), CATDS: 3.9686163384318402E-3",1360 nM
same,potency estimated from few doses,"[6]; compound concentrations: 100 nM and 1000 nM (sheet 'Samples'), CATDS: 4.9790098691835901E-3",821 nM
same,potency estimated from few doses,"[16]; compound concentrations: 100 nM and 1000 nM (sheet 'Samples'), CATDS: 3.5352355938645099E-3",1880 nM
same,potency estimated from few doses,"[17]; compound concentrations: 100 nM and 1000 nM (sheet 'Samples'), CATDS: 3.4517086035176399E-3",2030 nM
same,potency estimated from few doses,"[18]; compound concentrations: 100 nM and 1000 nM (sheet 'Samples'), CATDS: 4.0514258518823199E-3",1290 nM
same,potency estimated from few doses,[20],1320 nM
same,potency estimated from few doses,"[8]; compound concentrations: 100 nM and 1000 nM (sheet 'Samples'), CATDS: 7.2672167282142302E-3",423 nM
same,potency estimated from few doses,"[9]; compound concentrations: 100 nM and 1000 nM (sheet 'Samples'), CATDS: 4.9483549300151902E-3",831 nM
same,potency estimated from few doses,"[10]; compound concentrations: 100 nM and 1000 nM (sheet 'Samples'), CATDS: 7.1387563408407901E-3",435 nM
same,potency estimated from few doses,"[11]; compound concentrations: 100 nM and 1000 nM (sheet 'Samples'), CATDS: 3.6177977688347301E-3",1760 nM
same,potency estimated from few doses,"[12]; compound concentrations: 100 nM and 1000 nM (sheet 'Samples'), CATDS: 5.8659667131667897E-3",604 nM
COc1ccc(Nc2ncc(C#N)c(Nc3ccccc3C(N)=O)n2)cc1N1CCN(C)CC1.Cl [GSK1558669A],potency estimated from few doses,[19]; CATDS: 6.6106373934709103E-3,954 nM
same,potency estimated from few doses,"[3]; compound concentrations: 100 nM and 1000 nM (sheet 'Samples'), CATDS: 1.1172004845485001E-2",137 nM
same,potency estimated from few doses,"[14]; compound concentrations: 100 nM and 1000 nM (sheet 'Samples'), CATDS: 2.0604812795468701E-2",35.1 nM
same,potency estimated from few doses,"[4]; compound concentrations: 100 nM and 1000 nM (sheet 'Samples'), CATDS: 9.7361630406248897E-3",205 nM
same,potency estimated from few doses,"[5]; compound concentrations: 100 nM and 1000 nM (sheet 'Samples'), CATDS: 1.5249165601859399E-2",64.4 nM
same,potency estimated from few doses,"[15]; compound concentrations: 100 nM and 1000 nM (sheet 'Samples'), CATDS: 2.6075418388892199E-2",23.1 nM
same,potency estimated from few doses,"[6]; compound concentrations: 100 nM and 1000 nM (sheet 'Samples'), CATDS: 7.9359519159901901E-3",415 nM
same,potency estimated from few doses,"[7]; compound concentrations: 100 nM and 1000 nM (sheet 'Samples'), CATDS: 2.0149023571651901E-2",36.6 nM
same,potency estimated from few doses,"[8]; compound concentrations: 100 nM and 1000 nM (sheet 'Samples'), CATDS: 1.3529380969040701E-2",84.5 nM
same,potency estimated from few doses,"[9]; compound concentrations: 100 nM and 1000 nM (sheet 'Samples'), CATDS: 4.75918589440152E-2",9.26 nM
same,potency estimated from few doses,"[10]; compound concentrations: 100 nM and 1000 nM (sheet 'Samples'), CATDS: 2.0856200348519E-2",34.3 nM
same,potency estimated from few doses,"[11]; compound concentrations: 100 nM and 1000 nM (sheet 'Samples'), CATDS: 1.0596963300075399E-2",159 nM
